Compound activity: PubChem BioAssay, National Center for Advancing Translational Sciences (NCATS)
Mito fusion act: qHTS Assay for Small Molecule Inhibitors of Mitochondrial Division or Activators of Mitochondrial Fusion; Potency, µM (titrated, usually from 46.1 µM), most hits filed as activators; S. cerevisiae fusion-defective mutant growth rescue, CellTiterGlo 48 h; 320,000 tested, 0.23% active; AID 485298, 2010; note: nearly all actives have a fitted effect of over 45% in size
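Temperature-sensitive fusion-defective S. cerevisiae (e.g. fzo1-1, mgm1-5) were grown with compound in YPEG medium (3% ethanol, 3% glycerol) for 48 hours at 37C. Growth rescue was measured as viability by CellTiterGlo luminescence after 10 minutes at ambient.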
aSyn yeast inh: qHTS of alpha-syn Inhibitors; Yeast expressing alpha-synuclein, growth rescue, BacTiter-Glo, 24 h; Potency, µM (titrated, usually from 46.1 µM), most hits filed as activators; 370,000 tested, 0.14% active; note: nearly all actives have a fitted effect of over 65% in size
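Galactose-induced alpha-syn yeast (OD600=0.02, raffinose-pregrown) + pinned cpd, 24 hr, 30 deg C; growth by BacTiter-Glo luminescence. Growth restoration scores as activation.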
TDP43 rescue: qHTS of TDP-43 Inhibitors | TDP-43 expressing yeast growth rescue, BacTiter-Glo, 24 h | Potency, µM (highest dose often 46.1 µM), hits mostly activators | AID 652104, 2013 | 410,000 tested, 1.8% active; note: nearly all actives have a fitted effect of over 50% in size
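Yeast expressing TDP-43 (pregrown in raffinose, seeded at OD600=0.02 in galactose medium) exposed to compounds 24 hr at 30 deg C. Growth read by BacTiter-Glo luminescence; rescue of toxicity appears as increased signal.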
Abeta yeast res: qHTS for compounds that reverse cellular toxicity of Amyloid beta (A-beta) peptide in yeast: Primary Screen; yeast expressing A-beta42, growth rescue, OD600, 48 h; response scale: 0% DMSO, 100% iron-clioquinol control; Potency, µM (highest dose often 46.1 µM), hits mostly activators; 410,000 tested, 0.063% active; note: nearly all actives have a fitted effect of over 55% in size
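Yeast growth medium received pinned compounds, then yeast cells expressing toxic A-beta were added; plates incubated at 30 C for 48 hr. Growth read as absorbance at 600 nm, normalized to DMSO and equimolar FeCl3 plus clioquinol controls.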
FUS yeast rescue: qHTS for Suppressors of FUS Proteinopathy: Primary screen using FUS-linked yeast assay; S. cerevisiae FUS-expressing, growth rescue, OD600, 24 h; Potency, µM (doses to about 76.6 µM), usual class: activators; 390,000 tested, 0.24% active; AID 1347120, 2019; note: nearly all actives have a fitted effect of over 55% in size
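Toxicity suppression screen in FUS-yeast. Cells induced with 2% galactose, starting OD 0.005, treated 24hr at 30C with compounds at multiple final concentrations; growth by OD600.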
A number is an active result; [ ] = another dose, or the depositor's remark. An excerpt weighted towards active compounds, which were near 2.2% of everything screened. Calls come from the whole dose curve; as a rule, active = well fitted curve in the direction sought with a large enough effect; inconclusive = small, poorly fitted or top-dose-only effect, or another doubt; inactive = no such curve, though single readings can be large; an effect the other way counts as inactive or inconclusive.

`CCOC(=O)CNC(c1ccccc1)c1cc(Br)ccc1NC(=O)CCN1CCOCC1` (configuration not stated) gave Mito fusion act inconclusive, aSyn yeast inh inactive, TDP43 rescue 22.4µM, Abeta yeast res inactive and FUS yeast rescue inactive.
For Cc1csc(Nc2ccc(Cl)cc2)n1 the results were Mito fusion act inactive, aSyn yeast inh inactive, TDP43 rescue 16µM, Abeta yeast res inconclusive and FUS yeast rescue inactive.
`CCOC(=O)c1cnc2ccc(OCC)cc2c1N1CCN(c2cccc(Cl)c2)CC1` gave TDP43 rescue 20µM, Abeta yeast res inactive and FUS yeast rescue inconclusive.
CC(C)(C)c1ccc(C2=CC(c3ccccc3)n3ncnc3N2)cc1 (configuration not stated) was read as aSyn yeast inh inactive, TDP43 rescue inactive, Abeta yeast res inactive and FUS yeast rescue inactive.
`CN(C)C(=O)COc1ccccc1C(=O)OCC(=O)Nc1ccc(Oc2ccc(Br)cc2)cc1` gave aSyn yeast inh inactive.
`C/C(=C\C(=S)Nc1ccccc1)Nc1ccccc1` gave Mito fusion act inactive, aSyn yeast inh inactive, TDP43 rescue 13µM, Abeta yeast res inactive and FUS yeast rescue inactive.
`Oc1ccc(/C=N/Nc2ccc(C(F)(F)F)cn2)cc1` gave Mito fusion act inactive, aSyn yeast inh inactive, TDP43 rescue 10µM, Abeta yeast res inconclusive and FUS yeast rescue inactive.
For CCc1nn(CC(=O)NCCc2ccc(OC)cc2OC)c(=O)c2cc3sccc3n12 the results were TDP43 rescue inactive, Abeta yeast res inactive and FUS yeast rescue inactive.
COc1cccc(CNS(=O)(=O)/C=C/c2ccc3c(c2)OCO3)c1 was read as Mito fusion act inactive, aSyn yeast inh inactive, TDP43 rescue 15.8µM, Abeta yeast res inactive and FUS yeast rescue inactive.
COc1cccc(C(=O)Nc2cc(NC(=O)c3cccs3)ccc2C)c1 was read as Mito fusion act inactive, aSyn yeast inh inactive, TDP43 rescue inactive, Abeta yeast res inactive and FUS yeast rescue inactive.
`Cc1ccc(NC(=O)COc2ccccc2C(=O)Nc2ccccc2)cc1` gave aSyn yeast inh inactive.
Screening CCN1C(=O)[C@H]2[C@@H](c3ccc(-c4cccc(Cl)c4)cc3)N[C@@](C)(C(=O)OC)[C@H]2C1=O returned Mito fusion act 22.4µM, aSyn yeast inh inconclusive, TDP43 rescue inactive, Abeta yeast res inactive and FUS yeast rescue inconclusive.
For COC(=O)c1sc(=S)sc1C(=O)OC the results were Mito fusion act inactive, aSyn yeast inh inconclusive, TDP43 rescue 13µM, Abeta yeast res inactive and FUS yeast rescue inactive.
For CCN(c1cccc(C)c1)S(=O)(=O)c1ccc(N2CCCCS2(=O)=O)cc1 the results were TDP43 rescue inactive, Abeta yeast res inactive and FUS yeast rescue inconclusive.
`Cc1ccccc1Nc1ncnc2c1c(-c1ccccc1)cn2-c1ccc(F)cc1` gave TDP43 rescue inconclusive, Abeta yeast res inactive and FUS yeast rescue inactive.
Cc1ccc(CNC(=O)c2ccc(N3Cc4ccccc4Oc4ncccc43)s2)cc1 was read as TDP43 rescue inactive, Abeta yeast res inactive and FUS yeast rescue inactive.
For C=C1CCC2C(C)(C)[C@@H](O)CC[C@@]2(C)[C@@H]1COc1ccc2ccc(=O)oc2c1 (some centres not stated) the results were Mito fusion act inactive, aSyn yeast inh 17.8µM, TDP43 rescue inactive, Abeta yeast res inactive and FUS yeast rescue inactive.
Screening CC(C)C[C@@H](COCc1ccc(Cl)cc1)N1CCN(C(=O)c2ccc(C(F)(F)F)cc2)CCC1=O returned aSyn yeast inh inconclusive, TDP43 rescue inactive, Abeta yeast res inactive and FUS yeast rescue inconclusive.
`COc1ccc2c(c1)c1nnc(SCCN3CCOCC3)nc1n2C` gave aSyn yeast inh inactive.
`COc1ccc(OC)c(S(=O)(=O)NCc2ccc3c(c2)CCN3C(=O)c2cccc(C)c2)c1` gave TDP43 rescue inactive, Abeta yeast res inactive and FUS yeast rescue inconclusive.
Screening NC(=S)NN=C(Cc1ccccc1)Cc1ccccc1 returned Mito fusion act inactive, aSyn yeast inh inactive, TDP43 rescue 15.8µM, Abeta yeast res inconclusive and FUS yeast rescue inactive.
Screening Cc1ccccc1NCc1ccc([N+](=O)[O-])s1 returned Mito fusion act inactive, aSyn yeast inh inactive, TDP43 rescue 11µM, Abeta yeast res inactive and FUS yeast rescue inactive.
`CC(C)(C)n1nc(-c2ccc(Cl)cc2)c2c(N)ncnc21` gave Mito fusion act inactive, aSyn yeast inh 2.5µM, TDP43 rescue inactive, Abeta yeast res inactive and FUS yeast rescue inactive.
Screening CCC(C)(C)n1nnnc1C(c1cccnc1)N1CCC(Cc2ccccc2)CC1 (configuration not stated) returned Mito fusion act inactive, aSyn yeast inh inconclusive, TDP43 rescue 10µM, Abeta yeast res inactive and FUS yeast rescue inactive.
COc1ccc(C(=O)C2CCN(c3ncnc4sccc34)CC2)cc1 was read as FUS yeast rescue inactive.
`CC1CCCN(Cc2c(O)ccc3c(=O)c(Oc4ccccc4Cl)c(C(F)(F)F)oc23)C1` (configuration not stated) gave TDP43 rescue inactive, Abeta yeast res inactive and FUS yeast rescue inactive.
Screening CC1(C(=O)NCc2ccc(F)c(F)c2)Cc2c(-c3cccc(C(F)(F)F)c3)ccnc2O1 (configuration not stated) returned aSyn yeast inh inconclusive, TDP43 rescue inactive, Abeta yeast res inactive and FUS yeast rescue inactive.
CCCCCC(=O)NNC(=S)NC(=O)c1ccc([N+](=O)[O-])cc1 was read as Mito fusion act inactive, aSyn yeast inh 22µM, TDP43 rescue inactive[9.22 µM], Abeta yeast res inconclusive and FUS yeast rescue inactive.
CCOc1cc(-c2nnc(SCC(=O)NCc3ccccc3)nc2-c2ccc(OC)c(OCC)c2)ccc1OC was read as TDP43 rescue inactive, Abeta yeast res inactive and FUS yeast rescue inactive.
`COc1cc(NC(=O)N2CCN(c3cc(-c4noc(C)n4)ccc3C)CC2)cc(OC)c1OC` gave aSyn yeast inh inactive, TDP43 rescue inactive, Abeta yeast res inactive and FUS yeast rescue inactive.
Screening CCOC(=O)c1c(C)nc(C(Cl)(Cl)Cl)nc1N returned Mito fusion act inactive, aSyn yeast inh inactive, TDP43 rescue 11µM, Abeta yeast res inactive and FUS yeast rescue inactive.
COc1ccc(NC(=O)c2cc(CN3C(=O)c4ccccc4C3=O)ccc2OC)cn1 was read as Mito fusion act inactive, aSyn yeast inh inactive, TDP43 rescue inactive, Abeta yeast res inactive and FUS yeast rescue inactive.
Screening Cc1ccc(NC(=O)C2CCN(c3cc(C)nc4c(-c5ccc(Cl)cc5)c(C)nn34)CC2)c(C)c1 returned TDP43 rescue inactive, Abeta yeast res inactive and FUS yeast rescue inactive.
For COc1ccccc1N1CCN(S(=O)(=O)CCNC(=O)C(c2ccccc2)c2ccccc2)CC1 the results were TDP43 rescue inactive, Abeta yeast res inactive and FUS yeast rescue inconclusive.
